Results taken from ChEMBL document CHEMBL3988442, “University of Dundee, Small-Polar-MMV Screening Library” (2021).
For some assays here: Results with a measured potency or affinity are listed apart.

Key:
Set-up in all cases: scale not given: direction of the effect not stated beside the values
[1] = biological target: Protein translocase subunit SecA (Escherichia coli (strain K12)) (UniProt P10408); assay: Assay to Identify E. coli SecA ATPase Inhibitors; type: functional; settings: 30 µM
[2] = biological target: T1, Ubiquitin-activating enzyme e1, putative (Leishmania donovani (strain BPK282A1)) (UniProt E9BSI1); assay: Leishmania donovani Ubiquitin Activating Enzyme (LdE1); type: functional; settings: 30 µM
T1 sequence (whole entry): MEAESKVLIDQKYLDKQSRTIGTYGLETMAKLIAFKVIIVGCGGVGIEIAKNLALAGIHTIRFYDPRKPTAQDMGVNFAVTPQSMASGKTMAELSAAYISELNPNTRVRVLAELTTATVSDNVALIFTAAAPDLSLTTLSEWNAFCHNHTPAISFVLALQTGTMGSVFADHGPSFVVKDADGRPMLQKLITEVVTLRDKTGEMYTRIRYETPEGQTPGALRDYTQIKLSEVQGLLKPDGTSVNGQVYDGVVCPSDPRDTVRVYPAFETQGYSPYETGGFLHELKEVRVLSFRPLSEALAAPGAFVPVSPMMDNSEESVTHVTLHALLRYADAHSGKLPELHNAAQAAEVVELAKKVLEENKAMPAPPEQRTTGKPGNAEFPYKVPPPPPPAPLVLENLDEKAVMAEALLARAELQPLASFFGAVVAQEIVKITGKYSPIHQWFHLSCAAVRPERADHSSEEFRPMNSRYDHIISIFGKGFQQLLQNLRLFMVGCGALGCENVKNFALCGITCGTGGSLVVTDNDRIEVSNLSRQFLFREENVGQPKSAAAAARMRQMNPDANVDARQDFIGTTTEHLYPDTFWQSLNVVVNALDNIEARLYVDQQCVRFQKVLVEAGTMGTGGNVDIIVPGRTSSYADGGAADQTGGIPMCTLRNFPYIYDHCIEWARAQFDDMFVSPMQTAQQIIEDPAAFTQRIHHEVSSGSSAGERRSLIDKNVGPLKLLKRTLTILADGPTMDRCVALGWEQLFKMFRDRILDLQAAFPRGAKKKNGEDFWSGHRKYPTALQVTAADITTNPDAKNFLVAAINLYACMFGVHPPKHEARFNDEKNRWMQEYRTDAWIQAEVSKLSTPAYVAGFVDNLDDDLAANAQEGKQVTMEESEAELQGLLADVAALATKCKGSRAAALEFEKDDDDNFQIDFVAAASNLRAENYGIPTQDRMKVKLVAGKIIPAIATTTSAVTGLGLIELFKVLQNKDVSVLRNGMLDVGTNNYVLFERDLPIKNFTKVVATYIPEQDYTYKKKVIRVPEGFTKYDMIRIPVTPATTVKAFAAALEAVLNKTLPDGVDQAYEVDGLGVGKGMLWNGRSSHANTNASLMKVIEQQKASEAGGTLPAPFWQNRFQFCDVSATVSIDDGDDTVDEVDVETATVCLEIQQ

[3] = biological target: AMP-activated protein kinase, AMPK (Homo sapiens) (UniProt P54646+O43741+P54619+Q9UGJ0+Q9Y478+Q13131+Q9UGI9); assay: AMP-dependent Kinase enzyme assay. An in vitro enzyme assay that detects ADP turnover that is directly proportional to AMPK activity. This uses naive AMPK that is activated during the assay with MK-8722; type: functional; settings: 30 µM
[4] = biological target: Sialic acid-binding Ig-like lectin 9 (Homo sapiens) (UniProt Q9Y336); assay: Hs-Siglec9 ALPHAscreen SOP 20170721; settings: 10 µM
Trypanosoma cruzi = assay: Trypanosoma cruzi phosphomannomutase and mannose-1-phosphate guanylyltransferase assay; type: functional; settings: 10 µM
[5] = biological target: T2, Arginase-2, mitochondrial (Homo sapiens) (UniProt P78540); assay: in vitro enzyme assay to detect the production of urea directly proportional to the activity of Arginase II; type: functional; settings: 33.3 µM; also: in the data most compounds retested in dose-response had high values
T2 sequence (whole entry): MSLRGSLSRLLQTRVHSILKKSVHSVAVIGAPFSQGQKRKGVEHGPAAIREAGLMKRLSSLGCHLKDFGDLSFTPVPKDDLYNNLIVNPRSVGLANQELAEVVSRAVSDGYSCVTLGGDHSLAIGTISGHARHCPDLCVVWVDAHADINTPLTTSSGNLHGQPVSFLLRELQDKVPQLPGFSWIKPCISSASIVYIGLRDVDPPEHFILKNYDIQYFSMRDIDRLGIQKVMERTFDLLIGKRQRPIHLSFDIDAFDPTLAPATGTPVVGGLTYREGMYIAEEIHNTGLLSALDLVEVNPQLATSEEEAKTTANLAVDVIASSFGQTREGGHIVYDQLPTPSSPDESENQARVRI

[6] = biological target: T3, Proteasome subunit beta (Trypanosoma cruzi) (UniProt O96673); assay: Trypanosoma cruzi proteasome chymotrypsin-like activity (TcProtChymo) assay.; also: in the data most compounds retested in dose-response had high values; type: functional; settings: 9.37 µM
T3 sequence (whole entry): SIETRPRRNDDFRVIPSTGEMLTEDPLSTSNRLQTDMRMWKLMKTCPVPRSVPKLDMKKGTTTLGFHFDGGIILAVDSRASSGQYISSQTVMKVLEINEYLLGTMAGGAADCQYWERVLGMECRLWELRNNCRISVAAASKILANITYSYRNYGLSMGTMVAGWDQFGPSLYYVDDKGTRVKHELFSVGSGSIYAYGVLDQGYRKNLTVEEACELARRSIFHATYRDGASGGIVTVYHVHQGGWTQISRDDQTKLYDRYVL

Homo sapiens = species: Homo sapiens; assay: To identify inhibition of the IFN signalling (Jak-Stat) pathway via expression of an eGFP reporter gene under the control of an IFN-stimulated response element (ISRE) containing MxA promoter.; type: functional; settings: 30 µM
[7] = biological target: T4, Tyrosyl-tRNA synthetase, putative (Trypanosoma cruzi (strain CL Brener)) (UniProt Q4DSP6); assay: Trypanosoma cruzi tyrosyl tRNA synthetase (TcYRS) _High Tyrosine SOP; type: functional; settings: 30 µM; also: in the data most compounds retested in dose-response had high values
T4 sequence (whole entry): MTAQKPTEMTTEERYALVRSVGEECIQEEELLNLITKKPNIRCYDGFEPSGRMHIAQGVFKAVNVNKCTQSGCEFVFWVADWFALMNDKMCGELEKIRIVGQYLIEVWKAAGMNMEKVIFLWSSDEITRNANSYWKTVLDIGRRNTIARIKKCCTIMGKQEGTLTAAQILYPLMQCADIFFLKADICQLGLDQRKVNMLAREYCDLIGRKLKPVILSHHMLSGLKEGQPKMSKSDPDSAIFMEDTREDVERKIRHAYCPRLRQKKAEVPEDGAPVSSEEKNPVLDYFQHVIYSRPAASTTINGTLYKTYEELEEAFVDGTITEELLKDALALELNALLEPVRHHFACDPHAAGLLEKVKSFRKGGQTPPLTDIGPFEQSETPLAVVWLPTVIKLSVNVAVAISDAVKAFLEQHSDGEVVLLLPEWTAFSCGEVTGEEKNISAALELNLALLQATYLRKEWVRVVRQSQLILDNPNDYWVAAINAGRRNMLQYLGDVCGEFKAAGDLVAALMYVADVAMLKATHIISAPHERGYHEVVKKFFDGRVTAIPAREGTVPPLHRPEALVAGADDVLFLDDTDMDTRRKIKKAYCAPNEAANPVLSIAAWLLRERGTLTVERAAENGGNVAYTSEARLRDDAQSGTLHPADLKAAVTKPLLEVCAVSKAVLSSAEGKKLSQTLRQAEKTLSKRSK

[8] = biological target: T4, Tyrosyl-tRNA synthetase, putative (Trypanosoma cruzi (strain CL Brener)); assay: Trypanosoma cruzi tyrosyl tRNA synthetase (TcYRS) SOP; type: functional; settings: 30 µM
[9] = biological target: Chromo domain-containing protein 1 (Saccharomyces cerevisiae (strain ATCC 204508 / S288c) (Baker's yeast)) (UniProt P32657); assay: ScCHD-1 Enzyme Inhibition Assay; type: functional; settings: 30 µM; also: in the data most compounds retested in dose-response had high values
Sequence of Chromo domain-containing protein 1 (Saccharomyces cerevisiae (strain ATCC 204508 / S288c) (Baker's yeast)) (P32657 whole entry, the tested form may be a part): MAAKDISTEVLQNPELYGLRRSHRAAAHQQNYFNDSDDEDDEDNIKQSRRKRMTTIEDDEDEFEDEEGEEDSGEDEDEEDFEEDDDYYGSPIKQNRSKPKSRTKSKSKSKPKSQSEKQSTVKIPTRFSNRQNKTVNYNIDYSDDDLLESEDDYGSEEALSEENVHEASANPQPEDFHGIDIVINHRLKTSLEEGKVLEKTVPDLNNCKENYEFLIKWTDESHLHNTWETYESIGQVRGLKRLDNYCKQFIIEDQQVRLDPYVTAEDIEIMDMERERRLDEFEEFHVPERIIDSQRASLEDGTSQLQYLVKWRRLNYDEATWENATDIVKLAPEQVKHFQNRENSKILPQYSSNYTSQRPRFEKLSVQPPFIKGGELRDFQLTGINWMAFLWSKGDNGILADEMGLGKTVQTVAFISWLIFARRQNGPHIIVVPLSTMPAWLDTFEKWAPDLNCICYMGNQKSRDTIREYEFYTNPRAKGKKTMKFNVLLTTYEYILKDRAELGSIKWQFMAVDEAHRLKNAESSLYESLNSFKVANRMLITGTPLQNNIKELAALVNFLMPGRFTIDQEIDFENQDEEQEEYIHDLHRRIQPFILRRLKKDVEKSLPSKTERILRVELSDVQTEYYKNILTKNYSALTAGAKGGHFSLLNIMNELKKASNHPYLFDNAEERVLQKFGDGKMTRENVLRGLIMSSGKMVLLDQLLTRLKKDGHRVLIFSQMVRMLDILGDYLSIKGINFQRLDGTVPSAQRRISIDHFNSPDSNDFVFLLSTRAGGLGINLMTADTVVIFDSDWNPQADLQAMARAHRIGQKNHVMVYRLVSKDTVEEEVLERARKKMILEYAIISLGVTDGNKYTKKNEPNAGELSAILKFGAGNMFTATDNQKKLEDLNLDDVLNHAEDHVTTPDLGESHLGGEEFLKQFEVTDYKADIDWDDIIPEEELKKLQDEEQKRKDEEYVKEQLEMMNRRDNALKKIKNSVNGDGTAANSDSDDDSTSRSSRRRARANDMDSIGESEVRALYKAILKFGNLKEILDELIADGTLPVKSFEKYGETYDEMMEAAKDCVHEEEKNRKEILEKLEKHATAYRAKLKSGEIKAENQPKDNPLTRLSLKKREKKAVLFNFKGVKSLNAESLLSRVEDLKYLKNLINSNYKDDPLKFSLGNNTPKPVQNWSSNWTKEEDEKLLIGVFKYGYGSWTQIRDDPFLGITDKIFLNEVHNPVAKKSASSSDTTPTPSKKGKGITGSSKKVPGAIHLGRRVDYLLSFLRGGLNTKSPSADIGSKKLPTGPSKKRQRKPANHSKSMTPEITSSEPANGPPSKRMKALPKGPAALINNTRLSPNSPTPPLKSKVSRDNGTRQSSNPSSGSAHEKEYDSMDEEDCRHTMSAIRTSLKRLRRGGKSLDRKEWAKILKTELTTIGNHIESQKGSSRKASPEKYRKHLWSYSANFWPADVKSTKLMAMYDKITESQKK

Sequence of Sialic acid-binding Ig-like lectin 9 (Homo sapiens) (Q9Y336 whole entry): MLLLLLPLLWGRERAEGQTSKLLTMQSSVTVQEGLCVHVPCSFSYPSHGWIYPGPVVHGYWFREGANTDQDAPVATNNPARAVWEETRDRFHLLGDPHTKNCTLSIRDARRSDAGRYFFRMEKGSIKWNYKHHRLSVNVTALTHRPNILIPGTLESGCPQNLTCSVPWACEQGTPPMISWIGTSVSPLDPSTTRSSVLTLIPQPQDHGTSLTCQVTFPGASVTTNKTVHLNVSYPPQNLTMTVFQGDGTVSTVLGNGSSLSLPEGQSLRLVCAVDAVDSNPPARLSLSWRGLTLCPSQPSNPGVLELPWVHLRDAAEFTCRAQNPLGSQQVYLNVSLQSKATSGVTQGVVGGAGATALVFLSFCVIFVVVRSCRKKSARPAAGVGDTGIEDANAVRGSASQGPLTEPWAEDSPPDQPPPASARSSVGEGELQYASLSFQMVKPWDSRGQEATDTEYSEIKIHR
Sequence of Protein translocase subunit SecA (Escherichia coli (strain K12)) (P10408 whole entry): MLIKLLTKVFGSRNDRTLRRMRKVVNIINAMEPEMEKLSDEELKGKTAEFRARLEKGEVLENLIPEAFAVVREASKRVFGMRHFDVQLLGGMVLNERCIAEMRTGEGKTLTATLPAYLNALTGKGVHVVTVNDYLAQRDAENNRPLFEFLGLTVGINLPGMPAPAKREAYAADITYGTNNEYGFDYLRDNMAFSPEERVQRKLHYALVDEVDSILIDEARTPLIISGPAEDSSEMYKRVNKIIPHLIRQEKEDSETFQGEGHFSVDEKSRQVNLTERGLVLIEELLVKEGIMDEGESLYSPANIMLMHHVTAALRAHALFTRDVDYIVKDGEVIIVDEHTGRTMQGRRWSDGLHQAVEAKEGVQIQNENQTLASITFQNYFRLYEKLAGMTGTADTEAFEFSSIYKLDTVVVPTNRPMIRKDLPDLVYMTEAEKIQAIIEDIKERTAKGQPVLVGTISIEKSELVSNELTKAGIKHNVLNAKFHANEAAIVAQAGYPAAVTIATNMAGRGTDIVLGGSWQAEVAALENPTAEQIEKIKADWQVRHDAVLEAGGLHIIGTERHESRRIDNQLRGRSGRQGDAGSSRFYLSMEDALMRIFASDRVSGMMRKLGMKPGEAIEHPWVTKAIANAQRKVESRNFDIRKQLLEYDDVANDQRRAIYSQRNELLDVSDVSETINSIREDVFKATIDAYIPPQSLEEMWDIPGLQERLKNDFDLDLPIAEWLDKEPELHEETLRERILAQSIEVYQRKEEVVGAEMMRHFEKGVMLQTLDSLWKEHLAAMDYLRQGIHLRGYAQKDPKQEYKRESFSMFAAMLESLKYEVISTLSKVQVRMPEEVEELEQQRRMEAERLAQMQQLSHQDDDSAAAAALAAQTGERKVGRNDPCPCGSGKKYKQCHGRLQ

Structure (SMILES)	Percent Effect [1]	Percent Effect [2]	Percent Effect [3]	Percent Effect [4]	Percent Effect (Trypanosoma cruzi)	Percent Effect [5]	Percent Effect [6]	Percent Effect (Homo sapiens)	Percent Effect [7]	Percent Effect [8]	Percent Effect [9]
COc1ccc(CNCc2ccnc(N3CCOCC3)c2)c(OC)c1	-4.43%	8.11%	-10.3%	1.04%	-3.49%	3.21%	7.75%	28.2%	3.45%	6.17%	-4.72%
COc1ccccc1OCC(=O)NS(=O)(=O)c1ccccc1F	-3.52%	13.5%	-3.34%	25.9%	4.44%	-0.952%	11.9%	6.7%	2.65%	9.76%	-10.8%
Cc1nc(C(C)(C)NC(=O)Nc2ccccc2)no1	-11.3%	-2.74%	2.23%	-0.244%	-3.53%	3.18%	6.92%	17.2%	-2.15%	0%	-0.168%
Cc1nnc(SCC(=O)N2CCC3(CC2)c2ccccc2CC3O)o1 (configuration not stated)	-5.99%	13%	-6.65%	21.9%	6.79%	0%	7.49%	-5.03%	3.23%	16.1%	-7.51%
Cc1cccc(CN2CCC3(CCCN(C(=O)c4ccsc4)C3)C2=O)n1 (configuration not stated)	-2.33%	0%	10.5%	-2.49%	0.0986%	-0.645%	3.48%	-3.21%	3.17%	3.85%	87.7%
CC1(C(=O)N2CCOCC2)CN(Cc2ccccc2F)CCO1 (configuration not stated)	-2.69%	8%	12%	4.39%	-4.13%	0.699%	-1.15%	17%	3.19%	8.97%	-1.88%
Cc1cnn(CCC(=O)N2C[C@H]3CC[C@@H]2CN(CC(=O)N(C)C)C3)c1	0.243%	13.5%	-6.36%	7.46%	7.34%	1.91%	17.6%	5.29%	5.82%	17.1%	-2.52%
N#Cc1cccnc1NCCNC(=O)N1CCCC(C(F)(F)F)C1 (configuration not stated)	-0.35%	10.8%	-2.73%	11.1%	4.83%	13.3%	19%	23.4%	4.76%	19.5%	-4.05%
Cc1nc(CN2CCCCC2Cn2cncn2)nc2ccccc12 (configuration not stated)	-2.07%	26%	-3.54%	-19.4%	3.23%	1.47%	20.1%	2.22%	10.5%	23.5%	-22.8%
Cc1ccc(-c2ncc(C(=O)NCCS(N)(=O)=O)s2)c(C)c1	-7.16%	5.41%	-2.36%	0.84%	-5%	-3.61%	9.55%	21.4%	0.493%	-1.24%	-4.18%
CCN1CCCC1CN(CCN(C)C)S(=O)(=O)c1cccc(C#N)c1 (configuration not stated)	-5.4%	13.7%	3.08%	5.43%	6.27%	4.09%	8.16%	0.578%	4.3%	10%	-4.67%
COc1cc(C(=O)N(Cc2ccc(F)cc2)C2CC2)cc2c1OCCO2	0.816%	7.89%	1.68%	-4.56%	2.43%	3.55%	21.2%	36.9%	3.19%	13%	-3.44%
CC(C)c1cc(C(=O)N2CCN(Cc3ccsc3)CC2)n[nH]1	-2.94%	13.5%	-2.35%	15%	5.57%	18.1%	12.1%	28%	4.3%	18.5%	-3.72%
COc1ccc(CNC2CCN(CCc3ccncc3)CC2)cc1O	-6.94%	16.2%	-9.03%	9.91%	5.27%	26.7%	10.6%	-0.697%	-6.93%	8.54%	-9.05%
Cc1cccc(C(=O)Nc2ccc(OC3CCN(C)CC3)cc2)c1	-3.56%	7.79%	6.98%	12%	7.57%	22.1%	7.82%	-1.95%	5.38%	13.6%	-8.12%
COc1ccccc1CC1CCCN(CCC#N)C1 (configuration not stated)	-3.04%	5.2%	-0.847%	2.02%	3.82%	4.42%	-6.39%	8.44%	2.86%	11.8%	-9.24%
Cc1cc(F)ccc1CN1CCCC2(C1)OCCO2	-1.89%	2.7%	-1.85%	-3.22%	0.391%	1.67%	6.34%	1.71%	2.97%	-3.66%	-3.73%
O=C(c1ccccn1)N1CCCC(c2nccn2Cc2ccncc2)C1 (configuration not stated)	-1.27%	2.74%	-0.242%	0.902%	2.94%	0.909%	19.7%	3.55%	10.8%	10%	-14%
CC1CCN(Cc2cnc(S(=O)(=O)CC3CC3)n2CC2CCCO2)CC1 (configuration not stated)	-4.08%	-4.17%	9.77%	0.164%	-3.21%	-2.65%	0.877%	4.06%	-1.05%	-7.69%	5.99%
CC(CNc1cncc(-n2cccn2)n1)N(C)c1ccccc1 (configuration not stated)	-0.428%	0%	9.04%	7.11%	0.374%	0.712%	1.52%	51.6%	0.971%	0%	-6.86%
CNS(=O)(=O)Cc1ccc(CNC(=O)c2cccc(C)n2)cc1	-2.39%	23.4%	0.0556%	2.86%	4.12%	-3.92%	5.57%	15.5%	11.7%	21.9%	-7.52%
CN(C)S(=O)(=O)N1C[C@H](Oc2cccnc2)[C@H]2OCCC[C@H]21	-5.31%	5.2%	74%	-1.91%	-0.69%	-4.52%	3.65%	10.9%	0%	-1.28%	-8.75%
